# Values joined by “and” are separate entries in the source; they are usually repeats but may differ in a detail not shown here. Identical values can stand only once. Inconclusive results are not listed. More than one record can exist for a structure, and the calls need not agree. Active and inactive are the calls of the source. How the source made its calls, unless noted: active means hit-call score of the fitted dose curve at least 0.9, where 1 is the maximum; inconclusive means response in the unintended direction; inactive means score below 0.9.
# Key:
# [1] = target: Sodium channel protein type 1 subunit alpha (Rattus norvegicus) (UniProt P04774); assay: NVS_IC_rNaCh_site2: NovaScreen (NVS) Ion Channel Assay for rat Sodium Channel, Site 2 (NaCh) (AID 2283322);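 further: hit means loss of radioligand binding signal relative to DMSO so AC50 marks displacement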
# In short: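 Initial duplicate single-point testing at 25 uM, followed by concentration-response runs for actives. Binding of radioligand to rat forebrain membranes quantified after 1 h via filter-based radiodetection.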
# [2] = target: human Serotonin, 5-Hydroxytryptamine Receptor 3 (5HT3), HTR3A (gene 3359) (UniProt P46098); assay: NVS_LGIC_h5HT3: NovaScreen (NVS) Ligand-Gated Ion Channel Assay for human Serotonin, 5-Hydroxytryptamine Receptor 3 (5HT3) (AID 2283325)
# In short: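 Initially tested at 25 uM in duplicate, then up to 50 uM in concentration-response for actives, compounds competed with a radioligand for HEK293-derived human 5-HT3 receptor. Bound counts were measured by filtration and scintillation at 1 h; loss of signal versus DMSO.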
# [3] = target: rat Glutamate, NMDA Agonist Site (GluNMDA), Grin1 (gene 24408) (UniProt P35439); assay: NVS_LGIC_rGluNMDA_Agonist: NovaScreen (NVS) Ligand-Gated Ion Channel Assay for rat Glutamate, NMDA Agonist Site (GluNMDA) (AID 2283327)
# In short: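 Radioligand displacement at the agonist site on rat forebrain membrane preparations, read by filter scintillation after 1 h. Chemicals were first run at 25 uM in duplicate; those passing threshold were titrated to a 50 uM maximum.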
# [4] = target: human Peripheral-type Benzodiazepine Receptor (PBR), TSPO (gene 706) (UniProt P30536); assay: NVS_MP_hPBR: NovaScreen (NVS) Membrane Protein Assay for human Peripheral-type Benzodiazepine Receptor (PBR) (AID 2283331);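 further: hits reduce radioligand binding relative to DMSO baseline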
# In short: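 Cell-free radioligand displacement, human colonic membranes, 1 h exposure. Filter radiodetection read-out. Single-concentration duplicates (25 uM), then concentration-response for actives; DMSO negative control.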
# [5] = target: rat Peripheral-type Benzodiazepine Receptor (PBR), Tspo (gene 24230) (UniProt P16257); assay: NVS_MP_rPBR: NovaScreen (NVS) Membrane Protein Assay for rat Peripheral-type Benzodiazepine Receptor (PBR) (AID 2283335)
# In short: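 Competitive displacement of specific radioligand from rat kidney membrane PBR, read by filtration and scintillation after 1 h. Compounds first tested at 25 uM in duplicate, then in concentration series; signal loss relative to DMSO.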
# [6] = NVS_IC_rCaDHPRCh_L: NovaScreen (NVS) Ion Channel Assay for rat Calcium Channel, Type L, Dihydropyridine Site (CaDHPRCh_L) (AID 2283320)
# In short: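 Rat cortex membrane preparation; dihydropyridine-site radioligand displacement read 1 h post-dose by filtration and scintillation. Primary single-point screen 25 uM in duplicate, then concentration series to 50 uM maximum; DMSO as negative control.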
# [7] = target: bovine Gamma-Aminobutyric Acid Type A Receptor BDZ, alpha 5 site (GABARa5), GABRA5 (gene 523515) (UniProt Q08E50); assay: NVS_LGIC_bGABARa5: NovaScreen (NVS) Ligand-Gated Ion Channel Assay for bovine Gamma-Aminobutyric Acid Type A Receptor BDZ, alpha 5 site (GABARa5) (AID 2283323)
# In short: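 Tested first in duplicate at a single 25 uM, with hits re-run in concentration series to a 50 uM maximum. Bovine hippocampal membranes; specific radioligand displacement measured by filter scintillation counting 1 hr post-dose.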
# [8] = target: rat Oxytocin Receptor (OXT), Oxtr (gene 25342) (UniProt P70536); assay: NVS_GPCR_rOXT: NovaScreen (NVS) G Protein-Coupled Receptor Assay for rat Oxytocin Receptor (OXT) (AID 2283330)
# In short: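 Binding to rat uterine membrane receptor was followed by scintillation counting of filter-trapped radioligand after 1 h. A 25 uM duplicate single-point screen preceded concentration series with a top of 50 uM. Signal loss was analysed relative to DMSO.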
# [9] = target: rat Thyrotropin Releasing Hormone Receptor (TRH), Trhr (gene 25570) (UniProt Q01717); assay: NVS_GPCR_rTRH: NovaScreen (NVS) G Protein-Coupled Receptor Assay for rat Thyrotropin Releasing Hormone Receptor (TRH) (AID 2283329);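 further: hit means lower bound tracer signal versus DMSO baseline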
# In short: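 Test compounds are screened at 25 uM in duplicate against radioligand binding in rat forebrain membranes, with active pairs followed up over a concentration range. Detection uses filter-based radiodetection after a 4 h exposure.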
# [10] = target: Small conductance calcium-activated potassium channel protein 1 (Rattus norvegicus) (UniProt P70606); assay: NVS_IC_rKCaCh: NovaScreen (NVS) Ion Channel Assay for rat Potassium Channel, Ca2+ Act., VI (KCaCh) (AID 2283336)
# In short: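 Filter-based scintillation counting of radioligand bound to rat forebrain membrane preparations, measured 1 h after compound addition. Primary screen used 25 uM in duplicate, with concentration-response follow-up; signal decrease relative to DMSO marks activity.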
# [11] = target: human Androgen Receptor (AR), AR (gene 367) (UniProt P10275); assay: NVS_NR_hAR: NovaScreen (NVS) Nuclear Receptor Binding Assay for human Androgen Receptor (AR) (AID 2283332)
# In short: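 LnCAP cell-free extract; radioligand displacement read by scintillation counting after 20 h. Primary screen single concentration 25 uM in duplicate, actives then run as concentration series; loss-of-signal fitted relative to DMSO baseline.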
# [12] = target: Voltage-gated inwardly rectifying potassium channel KCNH2 (Homo sapiens) (UniProt Q12809); assay: NVS_IC_hKhERGCh: NovaScreen (NVS) Ion Channel Assay for human Potassium Channel ERG (KhERGCh) (AID 2283333)
# In short: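 Membranes from CHO cells expressing human ERG; displacement of radioligand measured by filtration and scintillation after 0.75 h. Single-concentration duplicate screen at 25 uM, then concentration-response for actives; DMSO baseline.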
# [13] = target: Glutamate receptor ionotropic, kainate 1 (Rattus norvegicus) (UniProt P22756); assay: NVS_IC_rKAR: NovaScreen (NVS) Ion Channel Assay for rat Kainic Acid Receptors (KAR) (AID 2283334; active means hit-call score of the fitted dose curve at least 0.9, where 1 is the maximum; inactive means score below 0.9)
# In short: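 Rat forebrain membrane preparation incubated 1 h with radioligand and test chemical; bound signal read by filtration and scintillation. Single-concentration screen at 25 uM, then concentration series to 50 uM maximum.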
# [14] = target: rat Gamma-Aminobutyric Acid Type A Receptor BDZ, alpha 6 site (GABARa6), Gabra6 (gene 29708) (UniProt P30191); assay: NVS_LGIC_rGABARa6: NovaScreen (NVS) Ligand-Gated Ion Channel Assay for rat Gamma-Aminobutyric Acid Type A Receptor BDZ, alpha 6 site (GABARa6) (AID 2283339)
# In short: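 Actives from a 25 uM duplicate screen were retested in concentration series (max 50 uM). Specific radioligand displacement from rat cerebellar membranes was counted by filter-based scintillation at 1 h; DMSO served as baseline.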
# Sequence of rat Peripheral-type Benzodiazepine Receptor (PBR), Tspo (gene 24230) (P16257 whole entry, looked up): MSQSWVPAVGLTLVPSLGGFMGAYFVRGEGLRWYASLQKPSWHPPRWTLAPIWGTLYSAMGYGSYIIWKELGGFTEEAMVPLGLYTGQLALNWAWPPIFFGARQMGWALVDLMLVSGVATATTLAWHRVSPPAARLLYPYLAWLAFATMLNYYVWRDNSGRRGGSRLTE
# Sequence of human Peripheral-type Benzodiazepine Receptor (PBR), TSPO (gene 706) (P30536 whole entry, looked up): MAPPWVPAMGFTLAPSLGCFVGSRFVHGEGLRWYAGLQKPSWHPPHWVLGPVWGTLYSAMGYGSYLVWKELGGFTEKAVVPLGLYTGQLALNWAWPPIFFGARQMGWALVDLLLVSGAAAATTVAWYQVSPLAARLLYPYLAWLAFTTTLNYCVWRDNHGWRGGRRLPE
# Sequence of human Androgen Receptor (AR), AR (gene 367) (P10275 whole entry, looked up): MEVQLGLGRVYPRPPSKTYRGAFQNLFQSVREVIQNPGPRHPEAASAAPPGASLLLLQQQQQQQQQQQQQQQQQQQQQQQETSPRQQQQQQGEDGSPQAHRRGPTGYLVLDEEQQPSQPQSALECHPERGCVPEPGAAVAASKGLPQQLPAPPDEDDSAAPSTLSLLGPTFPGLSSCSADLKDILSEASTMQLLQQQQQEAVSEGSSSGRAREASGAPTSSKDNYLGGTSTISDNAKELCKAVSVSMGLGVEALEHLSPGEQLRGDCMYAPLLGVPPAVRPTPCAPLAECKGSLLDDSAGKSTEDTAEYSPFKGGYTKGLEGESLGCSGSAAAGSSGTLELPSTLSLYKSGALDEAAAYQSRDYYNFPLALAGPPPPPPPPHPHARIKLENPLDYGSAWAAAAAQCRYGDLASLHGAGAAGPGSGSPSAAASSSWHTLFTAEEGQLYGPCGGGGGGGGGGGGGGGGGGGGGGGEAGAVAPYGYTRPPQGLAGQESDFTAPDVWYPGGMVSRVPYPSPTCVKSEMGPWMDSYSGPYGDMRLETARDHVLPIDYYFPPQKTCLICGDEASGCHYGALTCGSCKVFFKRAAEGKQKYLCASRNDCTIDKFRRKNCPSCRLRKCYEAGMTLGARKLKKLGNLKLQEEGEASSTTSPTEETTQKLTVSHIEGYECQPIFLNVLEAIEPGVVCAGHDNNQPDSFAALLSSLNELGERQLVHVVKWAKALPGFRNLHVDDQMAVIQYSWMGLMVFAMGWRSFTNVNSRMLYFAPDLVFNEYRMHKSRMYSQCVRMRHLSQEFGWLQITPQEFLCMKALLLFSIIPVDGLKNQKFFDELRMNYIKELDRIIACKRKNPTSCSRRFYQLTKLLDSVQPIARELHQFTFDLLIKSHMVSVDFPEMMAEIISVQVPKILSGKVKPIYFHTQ
# Sequence of Small conductance calcium-activated potassium channel protein 1 (Rattus norvegicus) (P70606 whole entry, looked up): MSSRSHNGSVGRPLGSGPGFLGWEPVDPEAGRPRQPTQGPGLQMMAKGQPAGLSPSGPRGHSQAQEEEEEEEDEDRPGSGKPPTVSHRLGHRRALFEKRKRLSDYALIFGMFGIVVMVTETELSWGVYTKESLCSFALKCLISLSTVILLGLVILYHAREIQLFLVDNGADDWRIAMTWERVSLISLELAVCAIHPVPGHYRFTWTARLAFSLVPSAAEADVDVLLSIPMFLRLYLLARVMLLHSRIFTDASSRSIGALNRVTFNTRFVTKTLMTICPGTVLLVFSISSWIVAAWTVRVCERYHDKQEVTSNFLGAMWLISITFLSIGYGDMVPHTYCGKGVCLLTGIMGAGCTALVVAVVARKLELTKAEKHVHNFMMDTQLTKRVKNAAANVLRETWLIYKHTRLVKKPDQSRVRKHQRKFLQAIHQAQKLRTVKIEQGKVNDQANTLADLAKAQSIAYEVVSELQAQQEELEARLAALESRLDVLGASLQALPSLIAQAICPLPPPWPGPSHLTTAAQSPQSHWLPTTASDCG
# Sequence of rat Oxytocin Receptor (OXT), Oxtr (gene 25342) (P70536 whole entry, looked up): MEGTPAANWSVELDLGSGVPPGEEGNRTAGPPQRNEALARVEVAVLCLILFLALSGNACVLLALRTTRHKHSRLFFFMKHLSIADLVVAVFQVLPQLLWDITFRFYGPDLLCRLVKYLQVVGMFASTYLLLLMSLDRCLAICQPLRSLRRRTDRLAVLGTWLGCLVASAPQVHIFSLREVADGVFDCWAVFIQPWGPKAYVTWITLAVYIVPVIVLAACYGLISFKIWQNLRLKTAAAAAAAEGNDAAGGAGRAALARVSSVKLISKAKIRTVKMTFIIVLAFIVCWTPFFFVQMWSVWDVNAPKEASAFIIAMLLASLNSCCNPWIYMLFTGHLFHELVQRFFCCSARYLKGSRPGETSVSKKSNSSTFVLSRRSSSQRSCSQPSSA
# Sequence of rat Gamma-Aminobutyric Acid Type A Receptor BDZ, alpha 6 site (GABARa6), Gabra6 (gene 29708) (P30191 whole entry, looked up): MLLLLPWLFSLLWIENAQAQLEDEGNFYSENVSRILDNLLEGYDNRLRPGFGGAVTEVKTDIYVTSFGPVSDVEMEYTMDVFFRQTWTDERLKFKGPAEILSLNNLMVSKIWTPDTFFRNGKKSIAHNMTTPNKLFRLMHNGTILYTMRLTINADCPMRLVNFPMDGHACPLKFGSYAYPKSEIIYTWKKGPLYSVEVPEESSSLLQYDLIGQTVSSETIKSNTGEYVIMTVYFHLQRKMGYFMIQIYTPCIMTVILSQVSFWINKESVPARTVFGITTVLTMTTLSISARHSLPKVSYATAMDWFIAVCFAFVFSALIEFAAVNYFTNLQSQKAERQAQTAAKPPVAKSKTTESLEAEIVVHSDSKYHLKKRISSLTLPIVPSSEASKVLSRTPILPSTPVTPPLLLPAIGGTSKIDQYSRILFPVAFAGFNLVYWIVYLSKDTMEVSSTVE
# Sequence of bovine Gamma-Aminobutyric Acid Type A Receptor BDZ, alpha 5 site (GABARa5), GABRA5 (gene 523515) (Q08E50 whole entry, looked up): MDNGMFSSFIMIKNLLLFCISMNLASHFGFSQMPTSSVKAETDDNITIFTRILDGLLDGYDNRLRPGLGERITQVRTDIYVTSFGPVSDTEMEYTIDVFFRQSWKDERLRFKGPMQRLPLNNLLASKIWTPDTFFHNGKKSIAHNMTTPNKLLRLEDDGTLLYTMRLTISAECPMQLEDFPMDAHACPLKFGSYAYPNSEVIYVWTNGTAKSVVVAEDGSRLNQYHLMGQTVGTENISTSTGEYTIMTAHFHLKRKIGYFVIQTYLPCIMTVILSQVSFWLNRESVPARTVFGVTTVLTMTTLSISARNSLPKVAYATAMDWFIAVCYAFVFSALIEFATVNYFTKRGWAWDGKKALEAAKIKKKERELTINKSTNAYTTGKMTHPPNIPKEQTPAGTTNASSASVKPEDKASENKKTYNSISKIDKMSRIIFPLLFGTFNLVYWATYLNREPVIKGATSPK
# Sequence of rat Thyrotropin Releasing Hormone Receptor (TRH), Trhr (gene 25570) (Q01717 whole entry, looked up): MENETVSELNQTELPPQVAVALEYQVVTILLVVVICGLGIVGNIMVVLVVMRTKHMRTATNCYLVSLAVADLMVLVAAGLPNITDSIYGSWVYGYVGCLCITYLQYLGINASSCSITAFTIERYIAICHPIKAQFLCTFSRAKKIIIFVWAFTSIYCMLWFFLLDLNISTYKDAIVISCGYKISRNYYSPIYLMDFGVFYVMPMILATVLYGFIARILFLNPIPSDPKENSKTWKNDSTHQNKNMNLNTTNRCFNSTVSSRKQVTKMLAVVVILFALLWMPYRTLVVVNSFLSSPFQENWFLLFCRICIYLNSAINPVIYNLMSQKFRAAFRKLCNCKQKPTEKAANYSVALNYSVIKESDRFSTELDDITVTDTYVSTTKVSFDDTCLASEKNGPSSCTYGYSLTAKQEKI
# Sequence of Voltage-gated inwardly rectifying potassium channel KCNH2 (Homo sapiens) (Q12809 whole entry, looked up): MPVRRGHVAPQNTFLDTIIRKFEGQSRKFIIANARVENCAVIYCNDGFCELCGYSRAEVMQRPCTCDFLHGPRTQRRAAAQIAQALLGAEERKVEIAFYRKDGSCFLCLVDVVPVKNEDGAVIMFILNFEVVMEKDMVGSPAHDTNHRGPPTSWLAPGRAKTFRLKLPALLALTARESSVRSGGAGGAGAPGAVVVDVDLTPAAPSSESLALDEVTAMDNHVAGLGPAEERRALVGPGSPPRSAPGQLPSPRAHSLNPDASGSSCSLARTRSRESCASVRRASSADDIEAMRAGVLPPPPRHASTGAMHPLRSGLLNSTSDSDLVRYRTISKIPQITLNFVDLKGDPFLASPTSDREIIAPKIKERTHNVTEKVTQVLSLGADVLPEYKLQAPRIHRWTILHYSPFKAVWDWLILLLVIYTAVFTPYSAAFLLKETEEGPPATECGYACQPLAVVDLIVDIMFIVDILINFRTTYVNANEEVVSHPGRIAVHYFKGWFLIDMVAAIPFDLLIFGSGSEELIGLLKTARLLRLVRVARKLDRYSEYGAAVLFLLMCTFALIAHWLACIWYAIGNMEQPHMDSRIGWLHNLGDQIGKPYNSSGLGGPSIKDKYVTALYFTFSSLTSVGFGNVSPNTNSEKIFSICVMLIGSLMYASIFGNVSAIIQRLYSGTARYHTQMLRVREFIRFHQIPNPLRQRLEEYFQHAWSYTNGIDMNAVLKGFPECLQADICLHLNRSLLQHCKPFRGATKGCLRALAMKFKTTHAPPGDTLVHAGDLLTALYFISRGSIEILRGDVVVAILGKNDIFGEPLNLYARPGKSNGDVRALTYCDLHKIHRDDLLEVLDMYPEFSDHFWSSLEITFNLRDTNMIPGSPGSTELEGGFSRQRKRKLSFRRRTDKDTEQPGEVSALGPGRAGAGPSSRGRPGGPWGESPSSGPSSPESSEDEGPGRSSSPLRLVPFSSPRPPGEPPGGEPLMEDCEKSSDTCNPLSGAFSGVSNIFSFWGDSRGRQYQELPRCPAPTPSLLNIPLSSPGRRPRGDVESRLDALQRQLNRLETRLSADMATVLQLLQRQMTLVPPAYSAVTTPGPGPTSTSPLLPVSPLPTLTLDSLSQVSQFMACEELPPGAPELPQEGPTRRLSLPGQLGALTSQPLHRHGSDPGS
compound,measurement,setting,value
O=C(N[C@H]1CN2CCC1CC2)c1cc2ccoc2cn1,AC50,[1],11.7 µM (active)
same,AC50,[2],1.35 µM (active)
CCC(C)(c1ccc(O)cc1)c1ccc(O)cc1,AC50,[1],13.7 µM (active)
same,AC50,[3],16.4 µM (active)
same,AC50,[4],9.64 µM (active) and 2.96 µM (active) and 14.1 µM (active)
same,AC50,[5],6.5 µM (active)
same,outcome,[5],inactive
CCC(C)(CC)c1cc(NC(=O)c2c(OC)cccc2OC)on1,outcome,[6],inactive
same,outcome,[7],inactive
same,outcome,[4],inactive
same,outcome,[5],inactive
Oc1ccc(C(c2ccc(O)cc2)(C(F)(F)F)C(F)(F)F)cc1,AC50,[1],5.87 µM (active)
same,AC50,[3],19.5 µM (active)
same,AC50,[8],13.6 µM (active)
same,AC50,[5],6.31 µM (active)
same,outcome,[5],inactive
C[C@]12CCC(=O)C=C1CC[C@@H]1[C@@H]2CC[C@@]2(C)[C@H]1CC[C@]2(C)O,AC50,[1],3.26 µM (active)
same,outcome,[9],inactive
O=C(NC(=O)c1cc(F)c(F)cc1Cl)Nc1cc(F)ccc1N1CCC(C(=O)O)CC1,outcome,[8],inactive
same,outcome,[10],inactive
CCC(=O)O[C@H]1CC[C@H]2[C@@H]3CCC4=CC(=O)CC[C@]4(C)[C@H]3CC[C@]12C,AC50,[11],26.8 nM (active) and 48 nM (active)
CCOC(=O)C(O)(c1ccc(Cl)cc1)c1ccc(Cl)cc1,AC50,[11],6.91 µM (active)
Oc1ccc(Cl)cc1Cl,outcome,[12],inactive
COS(=O)(=O)OC,outcome,[13],inactive
c1ccc(-c2ccccc2)cc1,outcome,[10],inactive
O=S(=O)(O)C(F)(F)C(F)(F)C(F)(F)C(F)(F)C(F)(F)C(F)(F)F,outcome,[14],inactive
